FLuc counter – firefly luciferase modulation, counter-screen for miR-21 project | purified FLuc, Km substrates, luminescence inhibition | Potency, µM (series often up to 57.5 µM), for inactives: at the highest dose activity change, negative = inhibition, hits mostly inhibitors | P08659 | actives 6.9% (n = 360,000);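 also: plate controls were vehicle for no effect and reference inhibitor for full effect; nearly all actives have a fitted effect of over 55% in size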
Target sequence (P08659 whole entry, looked up): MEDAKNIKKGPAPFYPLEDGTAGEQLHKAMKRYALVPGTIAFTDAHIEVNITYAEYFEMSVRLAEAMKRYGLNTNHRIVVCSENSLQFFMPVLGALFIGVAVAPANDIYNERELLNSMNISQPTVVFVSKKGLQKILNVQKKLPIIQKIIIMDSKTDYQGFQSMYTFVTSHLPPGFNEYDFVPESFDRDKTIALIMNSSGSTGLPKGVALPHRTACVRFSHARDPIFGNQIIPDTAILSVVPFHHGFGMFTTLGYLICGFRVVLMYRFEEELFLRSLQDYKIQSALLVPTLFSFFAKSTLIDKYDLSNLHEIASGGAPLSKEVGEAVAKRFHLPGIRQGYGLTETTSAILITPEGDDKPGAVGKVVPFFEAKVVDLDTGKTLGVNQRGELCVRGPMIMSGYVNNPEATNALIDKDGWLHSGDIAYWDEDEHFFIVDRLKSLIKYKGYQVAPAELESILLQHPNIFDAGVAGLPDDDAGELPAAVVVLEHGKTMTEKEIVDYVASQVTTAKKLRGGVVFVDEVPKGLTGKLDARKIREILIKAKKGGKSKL
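Purified P. pyralis luciferase, 10 nM final, with Km-level 10 uM D-luciferin and 10 uM ATP in 50 mM Tris acetate pH 7.5, 10 mM Mg acetate, 0.01% Tween-20, 0.05% BSA; 6-point qHTS titration about 60 µM downward; luminescence read.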
SMN2 splice enh – enhancers of SMN2 splice variant expression; HEK293 SMN2-luciferase splicing reporter, luminescence, 30-36 h; Potency, µM (titrated, usually from 46.1 µM), for the others: top-dose activity change, positive = activation, hits mostly activators; actives 2.8% (n = 210,000); also: % of control where 0% means no effect; nearly all actives have a fitted effect of over 55% in size
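qHTS luciferase splicing reporter: luminescence rises when SMN2 exon 7 is included in transfected HEK293 cells. Compound exposure lasted 30-36 h at 37C, with 4.5 mM final sodium butyrate as control, followed by a ONE-Glo read.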
ELG1 genotoxic – inducers of genotoxicity in HEK293T ELG1-luciferase cells; HEK293T ELG1-luciferase reporter, luminescence, 16 h; Potency, µM (highest dose often 46 µM), for the others: at the top dose activity change, positive = activation, actives largely listed as activators; actives 1.3% (n = 330,000); also: % of control where 0% means no effect; nearly all actives have a fitted effect of over 60% in size
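HEK293T cells expressing luciferase-tagged ELG1 were exposed to compound or DMSO vehicle for 16 hr at 37 °C and 5% CO2. Luciferase activity was then measured with ONE-Glo after 30 min at room temperature.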
Rab9 promoter act – activates the Rab9 promoter. Huh7 Rab9 promoter-luciferase reporter, luminescence, 24 h. Potency, µM (doses to about 9.22 µM), for the others: at the highest dose activation, negative = inhibition, hits mostly activators. actives 2.8% (n = 320,000); also: % of control where 0% means no effect; nearly all actives have a fitted effect of over 60% in size
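Huh7 cells stably carrying a Rab9 promoter-luciferase reporter, 1500 cells per well in OP-MEM I with 10% FBS, treated with compound 24 hours at 37C. Luciferase activity read by luminescence after 10 minutes with Amplite reagent.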
NPC1 promoter act – NPC1 promoter activation | actives 2.4% (n = 320,000) | Potency, µM (series often up to 9.22 µM), for the others: top-dose activation, actives largely listed as activators | Huh7 NPC1 promoter luciferase reporter, 24 h | AID 485313; also: % of control where 0% means no effect; nearly all actives have a fitted effect of over 60% in size
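NPC1 promoter–luciferase Huh7 cells; 24 h compound; luminescence.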
Luc counter – Kinase-Glo luciferase inhibition (counter-screen). Q27757. Kinase-Glo luciferase, ATP luminescence, 8 min. Potency, µM (titrated, usually from 38.3 µM), for inactives: at the highest dose activity change, negative = inhibition, actives largely listed as inhibitors. actives 0.28% (n = 200,000). AID 1379; also: % is scaled to controls: 0 for no effect and ±100 for the full control effect; nearly all actives have a fitted effect of over 60% in size
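Inhibition of Kinase-Glo luciferase light generation was assessed at 10 uM ATP in pH 7.2 imidazole buffer, with luminescence measured after eight minutes at ambient temperature.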
* hit, by the source's call; ? = inconclusive; nt = not tested or not shown; [ ] = remark or other dose. Rows were chosen to be rich in hits. Some 7.5% of all compounds tested hit in one or more screens of this group. Calls follow the shape of the dose curve; as a rule, active = well fitted curve in the direction sought with a large enough effect; inconclusive = small, poorly fitted or top-dose-only effect, or another doubt; inactive = no such curve, though single readings can be large; an effect the other way counts as inactive or inconclusive. Potency is read from the fitted curve at half-maximal effect.

SMILES | FLuc counter | SMN2 splice enh | ELG1 genotoxic | Rab9 promoter act | NPC1 promoter act | Luc counter
Cc1ccc(C)c(N2CCN(C(=O)CCc3nc(-c4ccc(Br)cc4)no3)CC2)c1 | nt | nt | 12% | nt | nt | nt
O=C(CC1CS(=O)(=O)CC1CC(=O)Nc1ccc2c(c1)OCCO2)Nc1ccc2c(c1)OCCO2 (configuration not stated) | 17µM* | nt | ? | 7% | 12% | -1%
COc1ccc(CCNc2nc(C)c(C(C)=O)s2)cc1OC | ? | nt | -17% | 0% | 2% | nt
CCOC(=O)c1cc(C)n(-c2ccccc2)c1C | 15µM* | nt | ? | 25% | 0% | nt
O=C(NCCc1ccccc1)c1cccs1 | 11µM* | 11µM* | 2.9µM* | 2.8µM* | 2.8µM* | -5%
O=c1c2ccccc2nc2ccc(NCc3ccco3)nn12 | 11µM* | 14µM* | ? | ? | ? | -22%
COc1cc(SC)ccc1C(=O)Nc1ncc(C)s1 | 0.13µM* | 1.3µM* | ? | 0.45µM* | ? | -2%
Clc1ccc(Cc2ccc(SCc3ccccc3)nn2)c(Cl)c1 | -9% | -1% | -5% | -1% | -3% | 0%
COc1ccccc1C(=O)Nc1nnc(SCC(=O)NCC2CCCO2)s1 (configuration not stated) | 6µM* | nt | ? | 3.5µM* | 1.4µM* | nt
Cc1cccnc1NC(=S)NC(=O)c1oc2ccccc2c1C | 19µM* | nt | ? | 3.2µM* | 1.8µM* | nt
CC(C)CN(C(=O)COC(=O)CCc1nc2ccccc2s1)c1c(N)n(Cc2ccccc2)c(=O)[nH]c1=O | 0% | nt | 1% | -2% | -3% | nt
COC(=O)c1sccc1NC(=O)c1cc(-c2ccc(C)cc2C)nc2ccccc12 | -2% | -29% | -4% | 0% | -1% | 2%
Cc1ccc(C)c(C(=O)COC(=O)CN2C(=O)C3C4CCC(C4)C3C2=O)c1 (configuration not stated) | 1% | nt | 1% | -2% | 1% | nt
c1ccc2[nH]c(NCc3ccc4c(c3)OCO4)nc2c1 | 3.4µM* | nt | ? | ? | ? | -3%
O=C(Cc1nc2ccccc2[nH]1)c1ccc([N+](=O)[O-])cc1 | 15µM* | nt | ? | ? | 3.2µM* | nt
O=C(O)c1ccc(CSc2nnc(-c3ccco3)o2)cc1 | -10% | 1% | -1% | -3% | -1% | 19%
CC1=Nc2ccc(C)cc2/C1=C/c1c(N)n2oc(C)cc2nc1=O | -2% | -8% | 5% | -1% | 3% | -1%
CCOC(=O)N1C=CC=C[C@@H]2[C@@H](N3C(=O)c4ccccc4C3=O)C(=O)N21 | 6% | 4% | -3% | 0% | 1% | 0%
C=C(C)C(=O)C1CCCCC1 | nt | -1% | nt | nt | nt | 0%
Cc1ccc2[nH]c3c(NCCN4CCOCC4)ncnc3c2c1 | ? | -32% | 29% | 7% | 14% | -5%
COc1ccc(S(=O)(=O)N2CCOCC2)cc1C(=O)N1CCCC1 | 4% | nt | 1% | -1% | -2% | nt
O=C(CCl)N=c1sccn1Cc1ccccc1Cl | 0% | nt | -7% | -54% | -52% | nt
COc1cc(SC)ccc1C(=O)NCCOc1ccc(Cl)cc1 | -16% | -11% | -2% | 1% | 0% | 3%
Cc1cc(NC(=S)N(CCCN2CCOCC2)Cc2ccco2)ccc1Cl | 4% | -10% | -3% | 0% | 0% | -1%
Cc1ccc(C(=O)Nc2nccs2)cc1 | 8.5µM* | 10µM* | ? | 2.2µM* | 2.8µM* | -15%
SMILES | FLuc counter | SMN2 splice enh | ELG1 genotoxic | Rab9 promoter act | NPC1 promoter act | Luc counter
CCC(=O)Nc1ccc2c(c1)ncn2-c1ccc(C)cc1 | 8.5µM* | 8.9µM* | ? | 2.5µM* | 2.2µM* | 1%
O=C(COC(=O)/C=C/c1ccccc1)Nc1ccc(Cl)cn1 | 0% | nt | -1% | 2% | 8% | nt
O=C(c1ccc(Br)o1)N1CCCc2ccccc21 | -2% | 2% | 1% | 0% | 0% | -2%
COc1ccc(/C=N/OC(=O)Nc2ccc(Cl)cc2)c(OC)c1 | 12µM* | nt | 15% | 14% | 3% | nt
CCCNC(=S)NNC(=O)c1cc(-c2cccnc2)nc2ccccc12 | 19µM* | nt | -2% | -9% | -1% | nt
CCOc1ccccc1NC(=O)c1c(NC(=O)COc2ccccc2)sc2c1CCCCC2 | 0% | -6% | nt | nt | nt | nt
O=C(/C=C/c1cccs1)c1cc(Cl)ccc1O | ? | 1% | -3% | -2% | 5% | -2%
CCOc1ccc(NC(=S)Nc2cc(-c3ccccc3)[nH]n2)cc1 | 21µM* | -7% | -4% | 3% | 0% | 2%
Cc1sc(NC(=O)c2cccs2)nc1-c1ccccc1 | 11µM* | nt | 1% | ? | 25% | nt
O=C(NCCCCNC(=O)c1cccs1)c1cccs1 | 2% | 0% | 3% | 1% | 0% | -4%
O=C(O)c1ccc(F)c(S(=O)(=O)Nc2cccc(F)c2)c1 | nt | nt | nt | nt | nt | -1%
COc1ccccc1NC(=O)CSc1cn(CC(=O)N2CCCC2)c2ccccc12 | -9% | nt | nt | nt | nt | nt
O=C(CCn1c2c(c3ccccc31)CCCC2)NNC(=O)c1ccccc1[N+](=O)[O-] | ? | 1% | 1% | 0% | -2% | -2%
CCOc1ccc(C(=O)NC(C)CCc2ccccc2)cc1 (configuration not stated) | 0% | nt | 1% | 7% | 5% | nt
O=C(CSCc1ccccc1)Nc1ccc(F)c(F)c1 | 17µM* | ? | ? | ? | 24% | -1%
Cc1ccccc1-n1nc(C(=O)c2cccs2)cc(-c2nc3ccccc3[nH]2)c1=N | 2% | -29% | -11% | -4% | 0% | 6%
O=C1/C(=C/c2cccnc2)SC(=S)N1CCc1ccccc1 | 11µM* | nt | ? | -2% | 0% | nt
O=C(N/N=C/c1ccc2c(c1)OCO2)c1sc2cc(Cl)ccc2c1Cl | ? | 5% | 6% | -5% | 0% | -2%
COc1ccc(CN2CCC(Oc3ccc(C(=O)N4CCCC4)cc3)CC2)c(F)c1 | 2% | nt | -3% | -2% | -3% | nt
Cc1cnc(C(=O)Nc2ccccc2-c2ccc(C)o2)cn1 | -4% | -19% | -24% | -8% | 14% | -2%
CCOC(=O)Cc1csc(N)n1 | -1% | -4% | 1% | 10% | -1% | -2%
C[C@H](CO)N1C[C@H](C)[C@@H](CN(C)C(=O)Nc2ccccc2)Oc2c(NS(=O)(=O)c3cccs3)cccc2C1=O | nt | nt | 6% | nt | nt | nt
C=CCn1c(N/N=C/c2ccc(O)cc2)nc2ccccc2c1=O | 2.4µM* | -1% | ? | 30% | -2% | -16%

Screens deposited in PubChem BioAssay by National Center for Advancing Translational Sciences (NCATS).
